Unmarked numbers belong to inactive results. Records with an inconclusive call do not appear. Entries that show only a call come without a potency. The source made the active and inactive calls. Unless noted, calls come from the whole dose curve; as a rule, active = well fitted curve in the direction sought with a large enough effect in the repeat runs; inconclusive = weak or mixed curves; inactive = no such curve, though single readings can be large; an effect the other way counts as inactive or inconclusive.
How the values were obtained:
[1] = qHTS RealTime-Glo MT Cell Viability Assay in HEK293 cells - 24 hour (AID 1224886); note: top concentration of the series differs between compounds; nearly all actives have a fitted effect of over 50% in size
In short: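 Cells + reagent dispensed (600 cells/well, HEK293) → 5 h at 37 C/5% CO2 → 23 nL compound in DMSO pinned → 40 h at 37 C → luminescence read at 0, 8, 16, 24, 32, 40 h.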

[2] = qHTS RealTime-Glo MT Cell Viability Assay in HEK293 cells - 8 hour (AID 1224887); note: top concentration of the series differs between compounds; nearly all actives have a fitted effect of over 50% in size
In short: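 600 cells/well were plated with the nonlytic NanoLuc/prosubstrate reagent, pre-incubated 5 h, then given 23 nL of compound in DMSO. Incubation at 37 C for 40 h, with luminescence from viable-cell-reduced substrate read repeatedly from 0 h.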

[3] = A CellTox Green Cytotoxicity Assay to monitor cytotoxicity in HEK293 cells - 16 hour (AID 1224888); note: nearly all actives have a fitted effect of over 35% in size; note: potency is the fitted concentration of half-maximal effect
In short: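 HEK293 cells, 600/well, were preincubated 5 hours and then exposed to compounds at 37 C for up to 40 hours. A cell-impermeant cyanine dye staining dead-cell DNA was read by fluorescence at 0, 8, 16, 24, 32 and 40 h time points.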

[4] = qHTS RealTime-Glo MT Cell Viability Assay in HepG2 cells - 0 hour (AID 1224889); note: nearly all actives have a fitted effect of over 50% in size
In short: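 Real-time, nonlytic viability: 600 HepG2 cells/well mixed with NanoLuc enzyme plus prosubstrate; 5 h settle, compound (DMSO) added by pintool; luminescence monitored over 40 h at 37 C.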

[5] = qHTS assay to identify small molecule antagonists of the estrogen receptor alpha (ER-alpha) signaling pathway using the BG1 cell line in the presence of 0.1 nM 17-beta-estradiol - cell viability counter screen (AID 1259241); note: nearly all actives have a fitted effect of over 40% in size
In short: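 VM7Luc4E2, 4,000 cells/well, phenol red-free medium + 10% charcoal-stripped FBS; 24 hr plating; cpd + 0.1 nM E2 final, 22 hr 37C/5% CO2; CellTiter-Fluor 30 min, fluorescence.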

[6] = qHTS assay to identify small molecule antagonists of the androgen receptor (AR) signaling pathway using the MDA cell line in the presence of 0.5 nM R1881 - cell viability counter screen (AID 1259242); note: nearly all actives have a fitted effect of over 45% in size
In short: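 MDA-kb2 cells (MMTV-luciferase, AR/GR responsive) were treated with compounds plus 0.5 nM R1881 (final) for 16 hr at 37C, 0% CO2. Viability was then read in the same wells as live-cell protease fluorescence (CellTiter-Fluor, 30 min).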

[7] = qHTS assay to identify small molecule phospholipidosis (PLD) inducers (AID 1259344; active = well fitted curve in the direction sought with a large enough effect; an effect the other way counts as inactive or inconclusive)
In short: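 Quantitative HTS in HepG2: compound plus LipidTOX Red dye for 24 h, paraformaldehyde fixation with Hoechst 33342, widefield high-content imaging; amiodarone as positive and DMSO as negative control.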

[8] = qHTS assay to identify small molecule HDAC inhibitors (AID 1259364); note: top concentration of the series differs between compounds; nearly all actives have a fitted effect of over 45% in size
In short: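 Wild-type HCT-116 cells, plated overnight at 37 C, exposed to compounds 2 hr at 37 C; luminogenic HDAC-Glo substrate then added 30 min at room temperature. Luminescence reports relative endogenous class I/II HDAC activity.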

[9] = qHTS assay to identify small molecule HDAC inhibitors - cell viability counter screen (AID 1259365); note: series mostly up to about 92 µM; nearly all actives have a fitted effect of over 50% in size
In short: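 Luminescence from CellTiter-Glo, developed 30min at room temperature, reports viability of wild-type HCT-116 cells treated 2hr with compounds at 37 C and 5% CO2 after overnight plating.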

[10] = qHTS assay to identify small molecule agonists of the sonic hedgehog signaling (Shh) pathway - cell viability counter screen (AID 1259366); note: nearly all actives have a fitted effect of over 50% in size
In short: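 Cytotoxicity counter screen run in the same wells as the Shh reporter assay. NIH/3T3 cells carrying a Gli1 response element–driven luciferase were treated with DMSO-dissolved compounds for 24hr, and live-cell protease activity was measured with CellTiter-Fluor.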

[11] = qHTS assay to identify small molecule antagonists of the sonic hedgehog signaling (Shh) pathway - cell viability counter screen (AID 1259367); note: nearly all actives have a fitted effect of over 55% in size
In short: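 Seed 3T3 Gli1-Luc cells at 2,000 per well; incubate 4 hr; add compound in DMSO, then conditioned medium; incubate at 37C with 5% CO2; add CellTiter-Fluor after 23 hr; read fluorescence 1 hr later.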

[12] = qHTS assay to identify small molecule agonists of the sonic hedgehog signaling (Shh) pathway (AID 1259368; calls by dose curve;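 note: NIH/3T3-derived 3T3Gli1-Luc cells carrying a stable Gli1-driven firefly luciferase reporter; series mostly up to about 92 µM; nearly all actives have a fitted effect of over 15% in size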)
In short: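 NIH/3T3-derived 3T3Gli1-Luc cells with stably integrated Gli1-driven firefly luciferase, 2,000 cells/well, compounds added after 4 hr. Incubated 24 hr at 37C, 5% CO2; luminescence read after 30 min with luciferase reagent at room temperature.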

[13] = qHTS assay to identify small molecule antagonists of the sonic hedgehog signaling (Shh) pathway (AID 1259369; calls by dose curve; note: nearly all actives have a fitted effect of over 45% in size)
In short: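 NIH/3T3-derived Gli1-Luc reporter cells plated 4 h, dosed with compound, then stimulated with conditioned medium for 24 h at 37 C. Firefly luciferase luminescence read after 30 min with detection reagent at room temperature.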

[14] = molecular target: Estrogen receptor beta (Homo sapiens) (UniProt Q92731); test: qHTS assay to identify small molecule agonists of the estrogen receptor beta (ER-beta) signaling pathway (AID 1259377; active = well fitted activation curve with a large enough effect in the signal ratio in the repeat runs, not every such curve was filed as active; the % refers to the signal ratio)
Chain of Estrogen receptor beta (Homo sapiens) (Q92731 whole entry, looked up): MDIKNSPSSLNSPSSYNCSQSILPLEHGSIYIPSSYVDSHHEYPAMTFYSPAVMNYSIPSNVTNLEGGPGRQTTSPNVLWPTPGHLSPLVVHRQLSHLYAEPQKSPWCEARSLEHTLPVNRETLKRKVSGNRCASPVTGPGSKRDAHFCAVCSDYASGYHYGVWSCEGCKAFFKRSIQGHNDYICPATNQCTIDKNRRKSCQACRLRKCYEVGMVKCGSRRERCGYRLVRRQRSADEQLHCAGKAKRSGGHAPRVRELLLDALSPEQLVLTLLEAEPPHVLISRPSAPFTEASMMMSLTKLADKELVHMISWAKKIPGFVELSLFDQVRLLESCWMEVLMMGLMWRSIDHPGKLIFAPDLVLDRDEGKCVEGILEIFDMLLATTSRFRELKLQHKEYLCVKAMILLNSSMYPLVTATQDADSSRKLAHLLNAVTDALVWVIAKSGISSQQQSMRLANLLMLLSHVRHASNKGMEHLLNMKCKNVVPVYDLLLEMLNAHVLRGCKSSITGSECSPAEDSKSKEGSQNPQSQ
In short: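 HEK293T ER-beta-UAS-bla; 2% charcoal-stripped FBS; cells pre-incubated 6 hr, compound 16 hr, 37C/5% CO2; LiveBLAzer B/G FRET substrate 2 h RT; fluorescence intensity read.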

[15] = molecular target: Estrogen receptor beta (Homo sapiens) (UniProt Q92731); test: qHTS assay to identify small molecule antagonists of the estrogen receptor beta (ER-beta) signaling pathway (AID 1259378; active = well fitted inhibition curve with a large enough effect in the signal ratio in the repeat runs, not every such curve was filed as active; the % refers to the signal ratio)
In short: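 ER-beta-UAS-bla HEK293T cells in 2% charcoal-stripped FBS medium treated with compound plus 1nM final 17-beta-estradiol for 16 hr at 37C. Beta-lactamase reporter read by FRET substrate fluorescence after 2 hours at room temperature.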

[16] = qHTS assay to identify small molecule agonists of the androgen receptor (AR) signaling pathway in the presence of an antagonist - cell viability counter screen (AID 1259379);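 note: MDA-kb2 human breast cancer cells carrying an MMTV luciferase reporter; series mostly up to about 92 µM; nearly all actives have a fitted effect of over 25% in size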
In short: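 MDA-kb2 cells (MMTV-luciferase, AR/GR), 3,000/well, 5 h attachment, then 3.0 µM nilutamide (final) and compounds at 15 concentrations. Viability by CellTiter-Fluor fluorescence after 16 h at 37 °C, 0% CO2, in the reporter wells.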

[17] = qHTS assay to identify small molecule agonists of the estrogen receptor beta (ER-beta) signaling pathway - cell viability counter screen (AID 1259380); note: nearly all actives have a fitted effect of over 30% in size
In short: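 ER-beta-UAS-bla HEK293T cells in medium with 2% charcoal-stripped FBS, pre-incubated 6 hr, then treated 16 hr at 37C. Cytotoxicity read in the same wells by CellTiter-Glo luminescence after 30 min at room temperature.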

[18] = A CellTox Green Cytotoxicity Assay to monitor cytotoxicity in HepG2 cells - 8 hour (AID 1224890); note: nearly all actives have a fitted effect of over 45% in size; note: potency is the fitted concentration of half-maximal effect
In short: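 HepG2 cells, 600/well, preincubated 5 h with CellTox Green dye, then exposed to Tox21 compounds in DMSO at 37 C for up to 40 h. Dead-cell DNA fluorescence read at the indicated time point.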

[19] = molecular target: Estrogen receptor (Homo sapiens) (UniProt P03372); test: qHTS assay to identify small molecule antagonists of the estrogen receptor alpha (ER-alpha) signaling pathway using the BG1 cell line in the presence of 0.1 nM 17-beta-estradiol (AID 1259244); note: nearly all actives have a fitted effect of over 50% in size
Chain of Estrogen receptor (Homo sapiens) (P03372 whole entry, looked up): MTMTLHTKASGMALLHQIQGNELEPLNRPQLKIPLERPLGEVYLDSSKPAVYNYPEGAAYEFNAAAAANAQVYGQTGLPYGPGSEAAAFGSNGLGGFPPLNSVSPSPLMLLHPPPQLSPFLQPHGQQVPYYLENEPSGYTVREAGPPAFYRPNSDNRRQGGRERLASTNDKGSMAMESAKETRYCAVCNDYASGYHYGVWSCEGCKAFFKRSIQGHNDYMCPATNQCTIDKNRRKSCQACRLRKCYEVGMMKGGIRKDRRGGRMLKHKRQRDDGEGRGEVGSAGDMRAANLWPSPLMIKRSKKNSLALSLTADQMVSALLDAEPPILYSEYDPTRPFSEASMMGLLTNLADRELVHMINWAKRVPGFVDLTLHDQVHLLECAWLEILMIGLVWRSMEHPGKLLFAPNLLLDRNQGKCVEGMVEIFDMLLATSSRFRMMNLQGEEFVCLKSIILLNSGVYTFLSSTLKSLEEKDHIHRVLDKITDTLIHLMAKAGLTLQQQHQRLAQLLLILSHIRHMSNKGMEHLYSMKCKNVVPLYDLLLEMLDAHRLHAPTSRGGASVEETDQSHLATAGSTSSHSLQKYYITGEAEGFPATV
In short: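 VM7Luc4E2 cells (endogenous full-length ER-alpha, 4×ERE-luciferase), kept 5 days in phenol red-free, charcoal-stripped FBS medium; 4,000 cells/well. Compounds added with 0.1 nM (final) 17beta-estradiol, 22 hr at 37C; luminescence read with ONE-Glo after 30 min.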

| Compound | Potency [1] | Potency [2] | Potency [3] | Potency [4] | outcome [5] | outcome [6] | outcome [7] | Potency [8] | outcome [9] | outcome [10] | outcome [11] | outcome [12] | Potency [13] | Potency [14] | Potency [15] | outcome [16] | outcome [17] | Potency [18] | outcome [19] |
| --- | --- | --- | --- | --- | --- | --- | --- | --- | --- | --- | --- | --- | --- | --- | --- | --- | --- | --- | --- |
| Cn1c(=O)c2c(ncn2CCO)n(C)c1=O | inactive | inactive | inactive | inactive | inactive | inactive | inactive | inactive | inactive | inactive | inactive | inactive | inactive | inactive | inactive | inactive | inactive | – | – |
| CC(O)COC(C)(C)C (stereo not given) | inactive | inactive | inactive | inactive | – | inactive | – | inactive | inactive | inactive | inactive | inactive | inactive | – | – | inactive | inactive | inactive | – |
| CCCCCCCCCOC(=O)CCCCC(=O)OCCCCCCC | inactive | inactive | 27.5 µM (active) | inactive | – | inactive | – | inactive | – | inactive | inactive | inactive | inactive | – | – | inactive | inactive | 38.9 µM (active) | – |
| CCC(C)C(=O)OCCc1ccccc1 (stereo not given) | inactive | inactive | inactive | inactive | inactive | inactive | – | inactive | inactive | – | inactive | – | – | – | – | inactive | inactive | – | inactive |
| CCC/C=C(\C=O)CC | inactive | inactive | inactive | inactive | – | inactive | – | inactive | inactive | inactive | inactive | – | inactive | inactive | inactive | inactive | inactive | inactive | inactive |
| Cc1ncc([N+](=O)[O-])n1CC(C)O (stereo not given) | inactive | inactive | inactive | – | inactive | inactive | inactive | inactive | – | inactive | inactive | inactive | inactive | inactive | inactive | inactive | inactive | inactive | inactive |
| OC[C@@H](O)C(O)[C@@H](O)CO (stereo not given in full) | inactive | inactive | inactive | inactive | – | inactive | – | inactive | inactive | inactive | inactive | inactive | inactive | – | – | inactive | inactive | inactive | – |
| O=Cc1cc2ccccc2o1 | inactive | inactive | inactive | inactive | – | – | – | inactive | inactive | inactive | inactive | inactive | inactive | – | – | inactive | inactive | – | – |

Reference: PubChem BioAssay (Tox21)
